Test results as given in PubChem BioAssay AID624405 (Broad Institute, 2012).
The campaign covered roughly 1,900 compounds. About 250 (13%) were called active. Roughly 4% stayed inconclusive and do not appear here.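 The calls were made as follows: active = fitted curve reaches 40% rescue activity at or below the top valid dose, in every test run; inconclusive = test runs disagree, some active and some inactive; inactive = every run misses the threshold or moves the wrong way.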 Not all results are given here. Results with a measured potency or affinity are listed apart.

Test: suppressors of statin myotoxicity in myotubes, dose response, cell-based, C2C12 myotubes, ATP luminescence, cherry pick (AID 624405);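 also: myotubes are challenged with simvastatin at 10 µM to lower ATP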
Settings: C2C12 myotubes + simvastatin, 48 h, scaled: DMSO wells 0, geranylgeraniol wells 100; series mostly up to 19.5 µM

Which outcome does the source give for COc1ccc2oc(=O)cc(CN3CCN(Cc4ccc(OC)c(OC)c4OC)CC3)c2c1 here?
The outcome was “inactive”.

With C[C@@H]1CN([C@@H](C)CO)C(=O)Cc2cc(N(C)C)ccc2O[C@H]1CN(C)Cc1ccc2c(c1)OCO2 as the compound, how does the outcome read?
Its outcome is “inactive”.

For O=c1c2ccccc2ncn1Cc1nc2ccccc2s1, which outcome is on record?
Its outcome is “inactive”.

Which outcome does the source give for COc1ccc(Cc2nc(C(=O)Nc3ccc(OC)cc3)cs2)cc1 here?
The outcome was “inactive”.

Which outcome does the source give for C[C@@H]1CCCCO[C@@H](CN(C)C(=O)Nc2cccc3ccccc23)[C@@H](C)CN([C@@H](C)CO)C(=O)c2cc(NS(=O)(=O)c3ccc(Cl)cc3)ccc2O1 here?
Its outcome is “inactive”.

Which outcome does the source give for COc1cccc(C#Cc2ccc3c(c2)O[C@H](CN(C)C(=O)c2ccccn2)[C@H](C)CN([C@H](C)CO)S3(=O)=O)c1 here?
Its outcome is “inactive”.

Which outcome does the source give for Cc1ccc(S(=O)(=O)N(C)c2ccc(C(=O)O)cc2)cc1 here?
The outcome was “inactive”.

Which outcome does the source give for CCC1(C)Cc2c(sc3nc(NN)n(C)c(=O)c23)CO1 (stereo not given) here?
Its outcome is “inactive”.

For C[C@H]1CN([C@@H](C)CO)C(=O)c2cc(C3=CCCCC3)cnc2O[C@H]1CN(C)Cc1ccccc1F, which outcome is on record?
The outcome was “inactive”.

With C[C@@H]1CN([C@@H](C)CO)C(=O)c2cc(C#CC3CCCCC3)cnc2O[C@H]1CN(C)S(=O)(=O)c1ccc(F)cc1 as the compound, how does the outcome read?
Its outcome is “inactive”.

With C[C@H]1CN([C@@H](C)CO)C(=O)Cc2cc(NC(=O)CCCCCC(=O)Nc3ccccc3N)ccc2O[C@@H]1CN(C)Cc1ccc(Oc2ccccc2)cc1 as the compound, how does the outcome read?
Its outcome is “inactive”.

For C[C@@H]1CN([C@H](C)CO)C(=O)Cc2cc(NC(=O)CCCCCC(=O)Nc3ccccc3N)ccc2O[C@H]1CN(C)Cc1ccc(Oc2ccccc2)cc1, which outcome is on record?
Its outcome is “inactive”.

Which outcome does the source give for O=C(c1ccco1)N(Cc1ccco1)c1ccc(O)cc1 here?
Its outcome is “inactive”.

With C[C@H]1CCCCO[C@H](CN(C)S(=O)(=O)c2ccc(Cl)cc2)[C@@H](C)CN([C@@H](C)CO)C(=O)c2cc(NS(C)(=O)=O)ccc2O1 as the compound, how does the outcome read?
The outcome was “inactive”.

With COCCNC(=O)CSc1nc2ccccc2c2nc(C)nn12 as the compound, how does the outcome read?
Its outcome is “inactive”.

Which outcome does the source give for C[C@H](CO)N1C[C@H](C)[C@@H](CN(C)Cc2ccc(-c3ccccc3)cc2)Oc2ccc(NC(=O)Cn3cnnn3)cc2CC1=O here?
The outcome was “inactive”.

For C[C@@H]1CN([C@@H](C)CO)C(=O)c2cc(C#Cc3ccc(F)cc3)cnc2O[C@H]1CN(C)C(=O)c1ccccc1F, which outcome is on record?
The outcome was “inactive”.

Which outcome does the source give for COc1ccc(S(=O)(=O)Nc2ccc3c(c2)C(=O)N([C@H](C)CO)C[C@H](C)[C@H](CN(C)Cc2ccc(Cl)c(Cl)c2)OCCCC[C@@H](C)O3)cc1 here?
The outcome was “inactive”.

With CN1C(=O)c2cc(NC(=O)c3cscn3)ccc2OC[C@H]2O[C@H](CC(=O)NCc3ccc(Cl)c(Cl)c3)CC[C@H]21 as the compound, how does the outcome read?
The outcome was “inactive”.

For COc1ccc(S(=O)(=O)Nc2ccc3c(c2)CC(=O)N([C@H](C)CO)C[C@@H](C)[C@H](CN(C)Cc2ccc(Cl)c(Cl)c2)O3)cc1, which outcome is on record?
The outcome was “inactive”.
